PubChem BioAssay AID2330 (Broad Institute, 2010)
The whole screen tested about 37,000 compounds, of which about 2,800 (7.6%) were called active. Inconclusive results (about 1%) are left out. This is one part of a sample in which actives are shown more often than they occur. A number with no mark means an inactive call. No stated cut-off is given here; in the data, active means inhibition above about 80%; inconclusive means no clear call, values can overlap the other calls; inactive means below that.

Test: NOMO-1 AML cell viability reduction, primary screen, STK33 inhibitor project, CellTiter-Glo luminescence (AID 2330)
Conditions: NOMO-1 AML viability, 72 h, hits give high values, concentration not given here
Compound `C[C@@H]1CN([C@@H](C)CO)C(=O)c2cccc(NC(=O)NC3CCCCC3)c2O[C@@H]1CN(C)CC1CCCCC1` has an inhibition of 15.8%.
Compound `COc1ccccc1NC(=O)c1ccc(OCC(=O)O)cc1` has an inhibition of -18.7%.
With `COc1ccc(OC)c(NC(=O)Cn2cc(C(=O)C3CC3)c3ccccc32)c1` the inhibition was -2.38%.
Compound `COc1cc(-c2coc3cc(O[C@@H]4O[C@H](CO)[C@@H](O)[C@H](O)[C@H]4O)c(OC)c(O)c3c2=O)cc(O)c1OC` has an inhibition of -24%.
Compound `COc1cc(C2OC(c3cc(OC)c(OC)c(OC)c3)C(C)C2C)cc(OC)c1OC` (centres undefined) has an inhibition of 7.55%.
With `Nc1nnc(SCC(=O)Nc2ccc(Cl)cc2O)s1` the inhibition was 14.9%.
For `C[C@H]1CN([C@@H](C)CO)C(=O)Cc2cc(NS(=O)(=O)c3ccc(F)cc3)ccc2O[C@H]1CN(C)Cc1ccc(C(F)(F)F)cc1`, the inhibition was 34.1%.
In the case of `C[C@H]1CN([C@@H](C)CO)C(=O)c2cc(NC(=O)Cn3cnnn3)ccc2O[C@H]1CN(C)Cc1ccc(C(=O)O)cc1`, the inhibition is reported as 30.7%.
Work on `O=C(Nc1ccc(C23CC4CC(CC(C4)C2)C3)cc1)c1cccs1` yielded an inhibition of 1.68%.
`C[C@H](CO)N1C[C@H](C)[C@H](CN(C)Cc2ccc3c(c2)OCO3)Oc2c(NS(=O)(=O)c3ccccc3)cccc2C1=O` showed an inhibition of -8.2%.
With `C[C@@H]1CN([C@@H](C)CO)C(=O)c2cc(NS(C)(=O)=O)ccc2O[C@H]1CN(C)C(=O)Nc1ccc(F)cc1` the inhibition was 37.9%.
Work on `Cc1noc(C)c1S(=O)(=O)Nc1ccc2c(c1)C(=O)N([C@@H](C)CO)C[C@@H](C)[C@H](CN(C)C(=O)Nc1cccc3ccccc13)O2` yielded an inhibition of 7.46%.
`CC(C)NC(=O)N(C)C[C@H]1Oc2c(NS(=O)(=O)c3cccs3)cccc2C(=O)N([C@H](C)CO)C[C@H]1C` gave an inhibition of -11.8%.
With `COc1ccc(C[C@H]2COC(=O)[C@@H]2Cc2ccc(O[C@@H]3O[C@H](CO)[C@@H](O)[C@H](O)[C@H]3O)c(OC)c2)cc1OC` the inhibition was 88.7% (active).
With `C=CC(=O)c1ccc2ccccc2c1` the inhibition was 98.4% (active).
With `Cc1ccc(S(=O)(=O)N(C)C[C@@H]2Oc3c(NC(=O)C4CCCCC4)cccc3C(=O)N([C@H](C)CO)C[C@H]2C)cc1` the inhibition was 16.1%.
`C[C@H]1CN([C@@H](C)CO)C(=O)c2cc(NC(=O)CCN3CCOCC3)ccc2O[C@@H]1CN(C)C(=O)Nc1ccc(C(F)(F)F)cc1` gave an inhibition of 22.5%.
In the case of `Cc1cc(Cl)ccc1NC(=O)CN(c1ccc(Cl)c(Cl)c1)S(C)(=O)=O`, the inhibition is reported as 16%.
Compound `COc1ccccc1NC(=O)c1ccc(OCC(=O)Nc2ccccc2F)cc1` has an inhibition of 2.43%.
Compound `CCOC(=O)c1nnn(-c2nonc2-n2cccc2)c1CN1CCOCC1` has an inhibition of 24.9%.
Work on `Cc1ccc(C)c(OCC(=O)Nc2ccccc2C#N)c1` yielded an inhibition of 15.4%.
Work on `COc1ccc(NC(=O)Nc2ccc3c(c2)CC(=O)N([C@H](C)CO)C[C@H](C)[C@H](CN(C)S(=O)(=O)c2ccc(OC)cc2)O3)cc1` yielded an inhibition of 23.1%.
Compound `C[C@H]1CN([C@@H](C)CO)C(=O)c2cccc(NC(=O)c3ccc(-c4nccs4)cc3)c2O[C@H]1CN(C)Cc1ccc(C(=O)O)cc1` has an inhibition of 23.4%.
`Cn1c(=O)c2c(nc(SCC(=O)O)n2Cc2ccc(F)cc2)n(C)c1=O` gave an inhibition of 17.9%.
In the case of `COc1ccc(NC(=O)N(C)C[C@@H]2Oc3c(NC(=O)NC4CCCCC4)cccc3C(=O)N([C@H](C)CO)C[C@H]2C)cc1`, the inhibition is reported as -1.16%.
For `C[C@@H]1CN([C@H](C)CO)C(=O)Cc2cc(NC(=O)C3CCCCC3)ccc2O[C@@H]1CN(C)Cc1ccc(C(F)(F)F)cc1`, the inhibition was 101% (active).
In the case of `C/C=C(/C)C(=O)O[C@H]1CC(C)(C)C[C@H]2C3=CCC4[C@@]5(C)CC[C@H](O[C@@H]6O[C@H](C(=O)O)[C@@H](O[C@@H]7O[C@H](CO)[C@H](O)[C@H](O)[C@H]7O[C@@H]7O[C@H](CO)[C@@H](O)[C@H](O)[C@H]7O)[C@H](O)[C@H]6O[C@@H]6O[C@@H](C)[C@H](O)[C@@H](O)[C@H]6O)C(C)(C)C5CC[C@@]4(C)[C@]3(C)[C@@H](OC(C)=O)[C@@H](O)[C@@]12COC(C)=O` (some centres undefined), the inhibition is reported as 121% (active).
Work on `Cc1ccc(N(C(C)C(=O)Nc2ccc(F)c(Cl)c2)S(C)(=O)=O)cc1C` (centres undefined) yielded an inhibition of 32.7%.
`COc1ccc(OC)c(NC(=O)CSc2n[nH]c(-c3ccncc3)n2)c1` gave an inhibition of 14.4%.
For `CCOC(=O)c1cc(=O)c2ccc(OCc3ccccc3)cc2o1`, the inhibition was 105% (active).
Compound `O=C(CSc1nnc(-c2ccccc2)c(-c2ccccc2)n1)Nc1ccccc1` has an inhibition of 1.52%.
Compound `C[C@@H]1CN([C@@H](C)CO)C(=O)c2cccc(NC(=O)c3ccc(-c4nccs4)cc3)c2O[C@@H]1CN(C)Cc1ccncc1` has an inhibition of 35.3%.
For `Cc1cc(C)n2nc(SCC(=O)Nc3ccccc3[N+](=O)[O-])nc2n1`, the inhibition was 4.39%.
Work on `C[C@H](CO)N1C[C@H](C)[C@H](CN(C)Cc2ccccc2)Oc2ccc(NC(=O)Cc3ccccc3)cc2C1=O` yielded an inhibition of 7.66%.
For `Cc1ccc(C23CC4CC(CC(CN)(C4)C2)C3)cc1C`, the inhibition was 116% (active).
For `C[C@@H]1CN([C@@H](C)CO)C(=O)c2cc(NS(=O)(=O)c3ccccc3)ccc2O[C@H]1CN(C)CC1CCCCC1`, the inhibition was -8.05%.
In the case of `Cc1ccc(S(=O)(=O)N(C)C[C@H]2Oc3ccc(NS(C)(=O)=O)cc3CC(=O)N([C@@H](C)CO)C[C@H]2C)cc1`, the inhibition is reported as 1.2%.
For `Cc1ccc(S(=O)(=O)N(C)C[C@H]2OCCCC[C@@H](C)Oc3ccc(NS(C)(=O)=O)cc3C(=O)N([C@H](C)CO)C[C@@H]2C)cc1`, the inhibition was 20.5%.
With `Cc1c(Cl)cccc1NC(=O)Cn1cc(C(=O)c2cccs2)c2ccccc21` the inhibition was 88.1% (active).
With `Cc1ccc(C)c(S(=O)(=O)NC(C)C(=O)Nc2ccc(Br)cc2F)c1` (centres undefined) the inhibition was 1.68%.
`COc1c2c(cc3occ(-c4ccc5c(c4)OCO5)c(=O)c13)OC(C)(C)C=C2` showed an inhibition of 23.7%.
With `C[C@@H]1CN([C@@H](C)CO)C(=O)c2cccc(NC(=O)Nc3ccccc3)c2O[C@H]1CN(C)Cc1ccccc1` the inhibition was 117% (active).
For `CC(C)(C)c1ccc(OCC(=O)NCc2ccccn2)c(Br)c1`, the inhibition was 43.9%.
Compound `CC(C)NC(=O)Nc1ccc2c(c1)CC(=O)N([C@H](C)CO)C[C@@H](C)[C@@H](CN(C)C(=O)Nc1ccc3c(c1)OCO3)O2` has an inhibition of 21.8%.
With `C[C@@H]1CN([C@@H](C)CO)C(=O)c2cccc(NC(=O)Nc3ccc(C(F)(F)F)cc3)c2O[C@@H]1CN(C)S(=O)(=O)c1cccs1` the inhibition was 96.7% (active).
In the case of `C[C@@H]1CN([C@H](C)CO)C(=O)c2cccc(NC(=O)C3CCOCC3)c2O[C@H]1CN(C)S(=O)(=O)c1ccc(Cl)cc1`, the inhibition is reported as 7.24%.
`COc1ccc(NC(=O)Nc2ccc3c(c2)C(=O)N([C@@H](C)CO)C[C@@H](C)[C@H](CN(C)Cc2ccc(Cl)c(Cl)c2)O3)cc1` showed an inhibition of 39.3%.
`COc1ccc(NC(=O)Nc2ccc3c(c2)CC(=O)N([C@@H](C)CO)C[C@H](C)[C@@H](CN(C)S(=O)(=O)c2cn(C)cn2)O3)cc1` showed an inhibition of -12.8%.
`COc1ccccc1CCNC(=O)c1cnccn1` gave an inhibition of 4.1%.
`CC(=O)Nc1ccc(NC(=O)COc2ccccc2C(=O)Nc2cccc(Cl)c2Cl)cc1` showed an inhibition of -3.66%.
With `N#C/C(=C\c1ccc(O)c(O)c1)C(N)=O` the inhibition was 44.4%.
Compound `COc1ccc(CN(C)C[C@H]2Oc3c(NC(=O)c4cnccn4)cccc3C(=O)N([C@H](C)CO)C[C@@H]2C)cc1` has an inhibition of 5.98%.
In the case of `C[C@H](CO)N1C[C@H](C)[C@H](CN(C)C)Oc2c(NC(=O)C3CCOCC3)cccc2C1=O`, the inhibition is reported as -4.27%.
With `N#C/C(=C\c1ccc(O)c(O)c1)C(=O)NCc1ccccc1` the inhibition was 133% (active).
`COc1ccc(Cl)cc1NC(=O)CSc1nnc(-c2ccc(Cl)c(Cl)c2)n1C` gave an inhibition of 17.7%.
For `C[C@@H]1CN([C@H](C)CO)C(=O)c2cccc(NS(=O)(=O)c3ccc(Cl)cc3)c2O[C@@H]1CN(C)CC1CC1`, the inhibition was 0.793%.
`Cc1noc(C)c1NC(=O)Nc1ccc2c(c1)C(=O)N([C@@H](C)CO)C[C@H](C)[C@H](CN(C)Cc1ccc(-c3ccccc3)cc1)O2` showed an inhibition of 28.6%.
With `C[C@@H]1CN([C@H](C)CO)C(=O)Cc2cc(NC(=O)Cc3cn(C)c4ccccc34)ccc2O[C@@H]1CN(C)Cc1ccc(C(F)(F)F)cc1` the inhibition was 112% (active).
With `Cc1ccc(S(=O)(=O)N(C)CC(=O)Nc2ccc(C#N)cc2)cc1` the inhibition was -13.1%.
Work on `C[C@H]1CN([C@@H](C)CO)C(=O)c2cccc(NC(=O)Nc3ccccc3)c2O[C@H]1CN(C)Cc1ccc(Oc2ccccc2)cc1` yielded an inhibition of 18.8%.
`COc1ccc(S(=O)(=O)N(C)C[C@H]2Oc3ccc(NC(=O)Nc4c(C)noc4C)cc3C(=O)N([C@H](C)CO)C[C@H]2C)cc1` showed an inhibition of 8.03%.
`CCn1c(SCC(=O)Nc2sc3c(c2C#N)CCCC3)nnc1-c1ccccc1O` showed an inhibition of -7.99%.
`CCC/C=C/C=C/C1CC(O)C(O)C1C(=O)O` (centres undefined) gave an inhibition of 4.09%.
For `C[C@@H]1CC[C@]2(C(=O)O)CC[C@]3(C)C(=CCC4[C@@]5(C)CC[C@H](O)[C@](C)(C(=O)O)C5CC[C@]43C)C2[C@]1(C)O` (some centres undefined), the inhibition was 29.2%.
For `O=C1Cc2ccc(F)cc2CC1C1=Cc2ccc(F)cc2CC1` (centres undefined), the inhibition was 114% (active).
With `C[C@@H]1CN([C@H](C)CO)C(=O)Cc2cc(NC(=O)Cc3ccccc3)ccc2O[C@H]1CN(C)Cc1ccc(Oc2ccccc2)cc1` the inhibition was 13.7%.
In the case of `COc1ccc(NC(=O)Nc2ccc3c(c2)C(=O)N([C@H](C)CO)C[C@H](C)[C@H](CN(C)C(=O)Nc2c(C)noc2C)OCCCC[C@@H](C)O3)cc1`, the inhibition is reported as -10.5%.
`C=CCn1c(=O)c(C(=O)NCc2ccccn2)c(O)c2ccccc21` gave an inhibition of -12.4%.
In the case of `C[C@@H]1CCCCO[C@H](CN(C)S(C)(=O)=O)[C@@H](C)CN([C@H](C)CO)C(=O)c2cc(NS(=O)(=O)c3ccc(Cl)cc3)ccc2O1`, the inhibition is reported as 4.39%.
